Results published in the supplement of paper PMC10127200.
Counter-ions that a name gives are not always drawn.

Tests used:
Assay in all cases: Euclidean distance of Cell Painting phenotypic profile (signed KS, 77 features) to DMSO centroid (dimensionless distance); higher = stronger phenotypic change vs DMSO (phenoactivity)
Conditions in all cases: 48 h; 5 or 10 uM (library dependent)
786-O = test system: 786-O
Summary of the method: (§1)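 Harmony extracted 77 features from 20X confocal images (9 fields/well) of stained cells, scoring each as a signed Kolmogorov-Smirnov statistic against same-plate vehicle wells. The cells, five cancer lines and a healthy fibroblast line, had received library compounds for 48 h at 10 or 5 uM depending on library, with 0.1% DMSO final. Phenoactivity is the Euclidean distance from each plate-position-corrected, correlation-weighted, top-dose replicate-averaged profile to the median vehicle profile.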

A549 = test system: A549
Summary of the method: as §1

DU145 = test system: DU145
Summary of the method: as §1

FB = test system: FB
Summary of the method: as §1

HEPG2 = test system: HEPG2
Summary of the method: as §1

OVCAR4 = test system: OVCAR4
Summary of the method: as §1

Row | SMILES | Euclidean distance (786-O) | Euclidean distance (A549) | Euclidean distance (DU145) | Euclidean distance (FB) | Euclidean distance (HEPG2) | Euclidean distance (OVCAR4)
1 | CC(O)(CS(=O)(=O)c1ccc(F)cc1)C(=O)Nc1ccc(C#N)c(C(F)(F)F)c1 (stereo not drawn) [Bicalutamide] | 1.1 | 1.04 | 0.992 | 1.28 | 0.832 | 1.65
2 | Cc1sc2c(c1C)C(c1ccc(Cl)cc1)=N[C@@H](CC(=O)Nc1ccc(O)cc1)c1nnc(C)n1-2 | 2.95 | 2.08 | 2.15 | 4.11 | 1.91 | 1.77
3 | O=[N+]([O-])/C=C/c1ccc2c(c1)OCO2 | 4.42 | 2.25 | 0.868 | 2.39 | 0.782 | 2.34
4 | CCC1(c2ccc(N)cc2)CCC(=O)NC1=O (stereo not drawn) [Aminoglutethimide] | 1.19 | 0.545 | 0.574 | 1.37 | 0.54 | 1.67
5 | CC(CCc1ccccc1)NC(C)C(O)c1ccc(O)cc1 (stereo not drawn) [Nylidrin Hydrochloride] | 1.45 | 1.2 | 1.38 | 1.11 | 1.29 | 1.34
6 | N#Cc1nn(-c2c(Cl)cc(C(F)(F)F)cc2Cl)c(N)c1[S+]([O-])C(F)(F)F (stereo not drawn) [Fipronil] | 0.855 | 1.11 | 0.897 | 1.05 | 0.591 | 0.894
7 | CC(=O)OC12COC1CC(O)C1(C)C(=O)C(O)C3=C(C)C(O)CC(O)(C(OC(=O)c4ccccc4)C21)C3(C)C (stereo not drawn) [10-Deacetylbaccatin-III] | 1.79 | 1.11 | 0.834 | 1.7 | 1.38 | 1.4
8 | CNC(C)Cc1ccccc1OC (stereo not drawn) [Methoxyphenamine Hydrochloride] | 0.913 | 1.83 | 0.725 | 1.38 | 0.34 | 2.5
9 | CC(=O)O[C@H]1C[C@@H]2CC[C@@H]3[C@H](CC[C@@]4(C)[C@H]3C[C@H]([N+]3(C)CCCCC3)[C@@H]4OC(C)=O)[C@@]2(C)C[C@@H]1[N+]1(C)CCCCC1 [Pancuronium dibromide] | 1.41 | 0.916 | 0.532 | 0.954 | 0.518 | 1.42
10 | N[C@@H]1C[C@H]1c1ccccc1 [Tranylcypromine (2-PCPA) HCl] | 1.2 | 1.52 | 1.36 | 2.02 | 1.47 | 1.76
11 | O=C/C=C/c1ccccc1 [Cinnamaldehyde] | 1 | 0.658 | 0.988 | 0.954 | 1.14 | 0.848
12 | O=c1[nH]c2ccc(Cl)cc2c(N[C@@H]2CN3CCC2CC3)c1-c1nc2ccccc2[nH]1 | 4.06 | 4.17 | 3.75 | 3.55 | 3.51 | 4.86
13 | CN1[C@@H]2C[C@@H](OC(=O)[C@H](CO)c3ccccc3)C[C@H]1[C@@H]1O[C@@H]12 [Scopolamine HBr] | 1.07 | 0.645 | 0.406 | 0.816 | 0.391 | 1.01
14 | CC(NC(C)(C)C)C(=O)c1cccc(Cl)c1 (stereo not drawn) [Amfebutamone (Bupropion) HCl] | 1.39 | 0.604 | 0.844 | 0.936 | 0.484 | 1.02
15 | CC(C)[C@H](N)C(=O)N1CCC[C@H]1B(O)O [Talabostat (Val-boroPro. PT-100)] | 1.38 | 0.905 | 1.12 | 1.08 | 0.878 | 0.712
16 | C[N+]12CCC(CC1)C(OC(=O)C(O)(c1ccccc1)c1ccccc1)C2 (stereo not drawn) [Clidinium Bromide] | 0.785 | 0.788 | 0.87 | 0.845 | 0.445 | 0.671
17 | CCN(CC)C(=O)c1ccc(C2=CC3(CCNCC3)Oc3cccc(O)c32)cc1 | 0.588 | 1.87 | 0.833 | 0.776 | 1.75 | 0.973
18 | O=C1CCC[C@@H]2[C@H]3CCCN4CCC[C@@H](CN12)[C@@H]34 [(+)-Matrine] | 1 | 0.876 | 0.902 | 1.03 | 0.874 | 0.759
19 | C=CCN1C[C@H](C(=O)N(CCCN(C)C)C(=O)NCC)C[C@@H]2c3cccc4[nH]cc(c34)C[C@H]21 [Cabergoline] | 1.45 | 0.993 | 1.12 | 1.34 | 0.928 | 1.3
20 | CN1[C@@H]2CC[C@H]1C[C@@H](OC(=O)C(CO)c1ccccc1)C2 (stereo partly drawn) [Atropine sulfate] | 0.994 | 0.9 | 0.824 | 0.898 | 0.473 | 1.38
21 | O=c1ccc2ccc3occc3c2o1 [Isopsoralen] | 1.25 | 0.993 | 0.786 | 1.02 | 0.495 | 1.1
22 | CN1CCC(c2c[nH]c3ccc(O)cc23)CC1 | 0.692 | 0.484 | 1.17 | 0.749 | 2.09 | 0.873
23 | C/C(=C\c1csc(C)n1)[C@@H]1C[C@@H]2O[C@@H]2CCC[C@H](C)[C@H](O)[C@@H](C)C(=O)C(C)(C)[C@@H](O)CC(=O)O1 [Epothilone A] | 3.01 | 2.89 | 4.3 | 2.5 | 2.34 | 3.02
